# Experimental data taken from PubChem BioAssay AID720518 (National Center for Advancing Translational Sciences (NCATS), 2013).
# Inconclusive results are not listed. Active and inactive are the calls of the source. Calls come from the whole dose curve.
# Assay: qHTS for Inhibitors of Cell Surface uPA Generation: Wild-type Protective Antigen (WT-PrAg) Counterscreen for Cherry-picked Compounds; note: 0% is about no effect
# Conditions: cells, WT protective antigen toxicity counterscreen; series mostly up to 115 µM; activity (protection): at the top concentration
row,Structure (SMILES),activity (protection)
1,CCCCCOC(=O)Nc1nnc(CCCCC)s1,2.85% (inactive)
2,O=C(c1cc(COc2c(F)cccc2F)on1)N1CCc2ccccc2C1,-1.56% (inactive)
3,CCOCCCn1c(SCC(=O)Nc2oc(C)c3c(C)n[nH]c(=O)c23)nc2ccccc2c1=O,-1.46% (inactive)
4,Cc1cc(C)c(NC(=O)Cn2nnc(C(=O)NCc3ccc4c(c3)OCO4)c2N)c(C)c1,3.21% (inactive)
5,C=CCNC(=S)NCC=C,1.06% (inactive)
6,COc1ccc(Cc2nnc(NC(=O)Nc3ccc(F)cc3)s2)cc1,6.85% (inactive)
7,Cc1ccc(S(=O)(=O)NCC(=O)N/N=C/c2ccc(Cl)cc2)cc1,-1.05% (inactive)
8,COc1ccc(CCNC(=O)Cn2cccc2C(=O)c2ccccc2)c(OC)c1,-1.11% (inactive)
9,CCC(CC)Nc1ccc(C(CC(N)=O)NC(=O)Cc2ccc(Br)cc2)cc1[N+](=O)[O-] (stereo not given),-2.11% (inactive)
10,Cc1cc(=O)[nH]c(=S)[nH]1,-1.26% (inactive)
11,Cc1ccc(C)c(-c2ccc(=O)n(Cc3c(F)cccc3Cl)n2)c1,-1.81% (inactive)
12,O=S(=O)(/N=C(/c1ccccc1)N1CCOCC1)c1ccc(F)cc1F,0.385% (inactive)
13,COc1ccc(NC(=O)c2nn(C)c3c2CS(=O)(=O)c2ccccc2-3)cc1,-0.433% (inactive)
14,CCCCNC(=O)c1cc2c(-c3ccc(Cl)cc3)nn(C)c2s1,-0.155% (inactive)
15,COc1ccc(N2CCN(S(=O)(=O)c3ccc4c(c3)NC(=O)CS4)CC2)cc1,-0.171% (inactive)
16,CCN(CC)CCCNC(=O)c1cn(C)c(=O)c2c1c1ccccc1n2C,4.64% (inactive)
17,CCOC(=O)C1=C(CN2CCN(C(=O)c3ccco3)CC2)NC(=O)NC1c1ccccc1 (stereo not given),-0.235% (inactive)
18,Cc1ccc(S(=O)(=O)N2CCC(C)CC2)cc1,0.504% (inactive)
19,COCCN(C(=O)CSc1nnc(-c2ccncc2)n1C)c1c(N)n(CC(C)C)c(=O)[nH]c1=O,-0.576% (inactive)
20,C=CCOC(=O)C1=C(C)NC(C)=C(C(=O)OCC=C)C1c1cn(-c2ccccc2)nc1-c1ccco1,1.61% (inactive)

row,Structure (SMILES),activity (protection)
1,O=C(NCc1ccco1)/C(=C\c1cccs1)NC(=O)c1ccccc1,-0.228% (inactive)
2,c1ccc(C2[C@H]3CN(Cc4cccnc4)[C@H](c4ccccc4)C34CC2(c2ccccc2)C4)cc1 (stereo not given in full),2.02% (inactive)
3,c1cncc(C2CCCCN2)c1 (stereo not given),0.201% (inactive)
4,CCOc1cc(N2CCOCC2)c(OCC)cc1NC(=O)c1[nH]c(C)c(C(C)=O)c1C,-1.39% (inactive)
5,COc1ccc(OC)c(S(=O)(=O)N2CCC(NC(=O)c3ccccc3)CC2)c1,0.873% (inactive)
6,Cn1cc(SCC(=O)Nc2nccs2)c2ccccc21,-1.59% (inactive)
7,N/C(=N/OC(=O)c1ccccc1F)c1nonc1N,-1.6% (inactive)
8,O=C(NCC1CCCO1)c1c(O)c2cccc3c2n(c1=O)CCC3 (stereo not given),-2.22% (inactive)
9,COc1ccc([C@H]2CC(=O)C=C(c3ccc(CNC(=O)OC(C)(C)C)cc3)C2)cc1,-1.05% (inactive)
10,Cc1ccccc1NC(=O)N1CCN(c2ncccn2)CC1,-1.63% (inactive)
11,COc1ccccc1NC(=O)Cn1nnc(-c2ccccc2NC(=O)c2cc3ccccc3oc2=O)n1,-0.855% (inactive)
12,CC(=O)Nc1ccc(NC(=O)CCCCCN2C(=O)c3ccccc3C2=O)cc1,-0.858% (inactive)
13,CC/C(=N\Nc1ccccc1[N+](=O)[O-])c1ccc(O)cc1,-1.06% (inactive)
14,Cc1ccc(C(CC(=O)N2CCCC2)c2ccccc2)c(O)c1 (stereo not given),-0.548% (inactive)
15,O=C(NCCOc1ccc(F)cc1)C1CCN(S(=O)(=O)c2ccccc2)CC1,-0.928% (inactive)
16,O=C(/C=C/c1cccc(F)c1)Nc1cc(S(=O)(=O)N2CCOCC2)ccc1Cl,-1.99% (inactive)
17,O=C(O)CSc1nnc(COc2ccccc2)n1-c1ccccc1,-0.315% (inactive)
18,COCCOC(=O)C1=C(C)NC(=O)NC1c1cccc2ccccc12 (stereo not given),1.46% (inactive)
19,COc1ccc(-n2nc(C(=O)Nc3cc(OC)c(OC)c(OC)c3)c3ccccc3c2=O)c(OC)c1,-1.69% (inactive)
20,COc1cccc(CN(C)C(=O)c2cc(S(=O)(=O)N3CCCC3)ccc2C)c1OC,-0.352% (inactive)
